According to PubChem BioAssay (EPA / NIEHS):
Calls of active or inactive are those of the source. The calls were made as follows: active = hit-call score of the fitted dose curve at least 0.9, where 1 is the maximum; inactive = score below 0.9.

read-out: Pro-epidermal growth factor (Homo sapiens) (UniProt P01133); assay: LTEA_HepaRG_EGF: Life Technologies and Expression Analysis (LTEA) Assay for Epidermal growth factor (EGF) using HepaRG (AID 2283489); settings: mRNA level, 48 h; actives raise or lower the signal
Description: LTEA_HepaRG is a cell based, multiplexed-readout assay that uses HepaRG, a human liver cell line, with measurements taken at 48 hours after chemical dosing on a 96-well plate.LTEA_HepaRG_EGF is one of 102 assay component(s) measured in the LTEA HepaRG cell culture assay. It is a marker of Cell proliferation, survival, death.Data from the assay component LTEA_HepaRG_EGF was analyzed into 1 endpoint. This assay endpoint, LTEA_HepaRG_EGF, was analyzed with bidirectional fitting relative to DMSO as the negative control and baseline of activity. Using a type of inducible reporter, measures of mRNA induction for gain or loss-of-signal activity can be used to understand regulation of transcription factor activity. To generalize the intended target to other relatable targets, this assay endpoint is annotated to the growth factor intended target family, where the subfamily is EGF-like domain.
A total of 1060 chemcials from the ToxCast library were tested in eight-point concentration-response experiments. Cell culture and cytotoxicity assays were conducted at Thermo Fisher Scientific's Custom Services facility (Madison, WI). A single lot of human HepaRG cells (Thermo Fisher Scientific, Frederick, MD) was used for the cell culture experiments. 96-well format collagen type I coated plates of human HepaRG cells were prepared using established methods. Briefly, cryopreserved HepaRG cells were thawed, plated at a density of approximately 100,000 cells/well in HepaRG Thaw, Plate, and General Purpose media (HPRG770, Thermo Fisher Scientific), and incubated for 48 hours. 0.5% DMSO was selected as vehicle control to balance the requisite need of DMSO in HepaRG cultures to maintain differentiation (for example, baseline metabolism, proportions of hepatocytes vs. cholangiocytes), while enabling further hepatic receptor pathway activation (for example, PXR and CAR) in response to chemical exposure. 48 hours after plating, the culture medium was replaced with HepaRG Serum-Free Incudtion Media. Cells were exposed to each test chemical in duplicate and maintained in CO2 incubators for another 48 hours. Chemical plates were thawed to room temperature and 200x concentrations of treatment groups were prepared. 8-point conentration-reponse curves were made with the highest exposure at 100 uM, followed by half-log dilutions, all in 0.5% DMSO. Each test plate contained variouse controls, induction positive controls (1mM phenobarbital), cytotoxicity positive controls ([…] aflatoxin B1), vehicle controls (0.5% DMSO), and total lysis controls (0.5% DMSO). Cell morphology images were taken using an Essen IncuCyte FLR automated microscope, with six 96-well plates imaged in about 24 minutes. Images were captured and exported and JPEG files. Spent culture media was transfered to black-well plates for the LDH assay, and remaining media was sorted at -80 C for later use. Cells were treated with RLT buffer and frozen until shipped for gene expression analysis. Total RNA was isolated from the cell suspension in 75 uL of Buffer RLT (Qiagen, Germantown, MD 20874) by Quintiles/Expression Analysis (Durham, NC) using a custom isolation procedure. Total RNA from each plate well was transferred to a preamplification plate. Fluidigm's 96.96 Dynamic ArrayTM (Fluidigm, Amsterdam, the Netherlands) technology was used for gene expression analyses by quantitative reverse transcription polymerase chain reaction (qRT-PCR, performed by Quintiles/Expression Analysis, Durham, NC)89. Standard TaqManTM Assays (Applied Biosystems/ThermoFisher Scientific, Foster City, CA) were used to assess the expression of 93 genes selected based on their selectivity and sensitivity to important hepatic receptors known to be modulated by environmental chemicals; importance in human hepatocyte functionality; and hepatotoxicity. […]

SMILES | AC50 | outcome
Fc1ccc(Oc2ccnc3cc(Cl)cc(Cl)c23)cc1 | 32.8 µM (active) | –
N#Cc1cc(Br)c(O)c(Br)c1 | 15.3 µM (active) | –
CC(C)(C)c1ccc(CSc2cnn(C(C)(C)C)c(=O)c2Cl)cc1 | – | inactive
CON(C)C(=O)Nc1ccc(Cl)c(Cl)c1 | – | inactive
OC(c1ccc(Cl)cc1)(c1cncnc1)c1ccccc1Cl (stereo not given) | 34.1 µM (active) | –
O=C(O)c1nc(Cl)ccc1Cl | – | inactive
C#CCOS(=O)OC1CCCCC1Oc1ccc(C(C)(C)C)cc1 (stereo not given) | 29.4 µM (active) | –
O=C(Nc1ccccc1)Nc1ccnc(Cl)c1 | – | inactive
CC(C)Oc1cc(-n2nc(C(C)(C)C)oc2=O)c(Cl)cc1Cl | – | inactive
C=CCC1=C(C)[C@@H](OC(=O)[C@@H]2[C@@H](C=C(C)C)C2(C)C)CC1=O | – | inactive
CCNc1nc(Cl)nc(NCC)n1 | – | inactive
COc1ccc(C(c2ccc(OC)cc2)C(Cl)(Cl)Cl)cc1 | – | inactive
COC(=O)C(C)Oc1ccc(Oc2ccc(Cl)cc2Cl)cc1 (stereo not given) | – | inactive
CC(C)C1(C)N=C(c2nc3ccccc3cc2C(=O)O)NC1=O (stereo not given) | – | inactive
CCOC(=O)C(Cl)Cc1cc(-n2nc(C)n(C(F)F)c2=O)c(F)cc1Cl (stereo not given) | – | inactive
COc1nc(NC(C)C)nc(NC(C)C)n1 | – | inactive
CC(Oc1ccc(Cl)cc1Cl)C(=O)O (stereo not given) | – | inactive
CCNc1nc(Cl)nc(NC(C)C)n1 | – | inactive
Cc1cc(Cl)ccc1OCC(=O)O | – | inactive
CCCC1COC(Cn2cncn2)(c2ccc(Cl)cc2Cl)O1 (stereo not given) | – | inactive

SMILES | AC50 | outcome
CCCCC(CC)COC(=O)c1ccccc1C(=O)OCC(CC)CCCC (stereo not given) | – | inactive
CCON=C(CC)C1=C(O)CC(c2c(C)cc(C)cc2C)CC1=O (stereo not given) | – | inactive
CCOC(=O)CC(SP(=S)(OC)OC)C(=O)OCC (stereo not given) | – | inactive
Cc1ccc(-c2c(Cl)nc(C#N)n2S(=O)(=O)N(C)C)cc1 | – | inactive
CCCCOC(=O)c1ccccc1C(=O)OCCCC | – | inactive
Cc1c(F)c(F)c(COC(=O)C2C(/C=C(\Cl)C(F)(F)F)C2(C)C)c(F)c1F (stereo not given) | 50 µM (active) | –
CCCCNC(=O)OCC#CI | – | inactive
CNC(=O)ON=CC(C)(C)SC | – | inactive
CN(C)C(=S)SSC(=S)N(C)C | – | inactive
COC(=O)N(OC)c1ccccc1COc1ccn(-c2ccc(Cl)cc2)n1 | 12.1 µM (active) | –
COP(N)(=O)SC (stereo not given) | – | inactive
CC1COC(Cn2cncn2)(c2ccc(Oc3ccc(Cl)cc3)cc2Cl)O1 (stereo not given) | – | inactive
COP(=S)(OC)Oc1nc(Cl)c(Cl)cc1Cl | – | inactive
C=CCC1=C(C)C(OC(=O)C2C(C=C(C)C)C2(C)C)CC1=O (stereo not given) | – | inactive
CCOc1cc(Oc2ccc(C(F)(F)F)cc2Cl)ccc1[N+](=O)[O-] | 10.5 µM (active) | –
CC1=C(C(=O)Nc2ccccc2)SCCO1 | – | inactive
COC(=O)C=C(C)OP(=O)(OC)OC | – | inactive
CCOP(=S)(OCC)SCn1c(=O)oc2cc(Cl)ccc21 | – | inactive
COc1cnc(OC)n2nc(NS(=O)(=O)c3c(OCC(F)F)cccc3C(F)(F)F)nc12 | – | inactive
N#CC(CCc1ccc(Cl)cc1)(Cn1cncn1)c1ccccc1 (stereo not given) | – | inactive
